Experimental data taken from PubChem BioAssay (NCI).
Compounds without any hit were thinned out: in the full panel of roughly 83,000, 20% have a hit.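 Method: cells in 96-well plates; compound added at one concentration; 48 h incubation; percent growth measured; values under 10 scored active.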 Unmarked numbers belong to inactive results. Calls of active or inactive are those of the source.

test system: HL-60(TB) leukemia; assay: NCI-60 one-dose screen, 48 h (100 = growth as untreated, 0 = no growth, -100 = all killed); details: 10 µM unless noted

Compound	growth
CCCCSc1nc(Nc2ccc(C(C)=O)cc2)c(C#N)c(-c2ccc(OC)cc2)n1	88%
COc1ccc(/C=C/C(=O)c2ccc(N3CCN(C)CC3)cc2)c(C(F)(F)F)c1	-24.7% (active)
CC(=O)Nc1cccc(Nc2nc(NCc3ccccc3)c3ccccc3n2)c1	-64% (active)
O=C(/C=C/c1cccc(OCc2ccccc2)c1)c1nc2ccccc2[nH]1	5.75% (active)
CCCn1c(=O)c2[nH]c(-c3ccc(OCc4nc5ccccc5[nH]4)cc3)nc2n(CCC)c1=O	85.3%
COc1cc(C2CC(c3ccc(C(F)(F)F)cc3)=Nc3c(N)nc(N)nc3N2)ccc1Oc1nc(Nc2ccc(F)cc2)nc(N(C)C)n1 (stereo not given)	13.7%
CC1=C(C(=O)OC(C)C)C(c2cccc(O)c2)NC(=S)N1 (stereo not given)	99.2%
COc1ccc2oc3c4[nH]c5ccccc5c4c4c(c3c2c1)C(=O)N(C(=O)OC(C)(C)C)C4=O	-7.65% (active)
O=C(Cn1nc(-c2ccccc2)ccc1=O)NNC(=S)NC1CCCCC1	94.8%
N#Cc1c(-c2ccc(Cl)cc2)cc(-c2ccccc2)nc1OCc1ccccc1	77.3%
Cc1noc2c(Cc3ccccc3)nn(CC(=O)N/N=C/c3ccc(Cl)cc3)c(=O)c12	103%
Cc1cc2nc3c4ccccc4n(CCCN(C)C)c3nc2cc1C	-40.5% (active)
O=C(N=Nc1c(O)[nH]c2ccc(Br)cc12)c1ccc2nc(-c3ccc(Cl)cc3)[nH]c2c1	20.9%
COc1ccc(-c2cc(C)nc3[nH]c(=O)sc23)cc1	75.6%
O=CNc1cccc(-n2cnc3cc(-c4ccc(O)cc4)ccc32)c1	8.14% (active)
COc1ccc(-c2cc(C(=O)OCc3ccc(Br)cc3)nn2-c2ccc(S(C)(=O)=O)cc2)cc1OC	83.6%
CCCn1c(NC(=O)c2cccc(C(N)=O)c2)nc2cc(CN3CCCCC3)ccc21	91.4%
O=C(Nc1ccc(Cl)c(C(F)(F)F)c1)c1cncc(C#Cc2cnc3ccc(N4CCOCC4)nn23)c1	-21.7% (active)

Compound	growth
N/C(=N\N=C\c1ccc([N+](=O)[O-])cc1)c1c(N)nc(=S)[nH]c1-c1ccc(Cl)cc1Cl	103%
COc1ccc2cc([C@H](C)C(=O)N/N=C/c3ccc(Br)cc3)ccc2c1	91.3%
COc1cccc2nc(Nc3cccc(NC(=O)c4ccc(CN5CCN(C)CC5)c(C(F)(F)F)c4)c3)ccc12	-53.1% (active)
O=C(NC(=S)N1CCN(c2ncnc3c2cnn3-c2ccccc2)CC1)c1ccc(Cl)cc1	95.5%
COc1cc(C2C(C(=O)OCc3ccccc3)=C(C)Nc3nc4ccccc4n32)cc(OC)c1OC (stereo not given)	16.1%
O=C(Cc1c(-c2cccc([N+](=O)[O-])c2)n(-c2ncnc3c2c(-c2ccccc2)c(-c2ccccc2)n3Cc2ccccc2)[nH]c1=O)c1ccc(Cl)c(Cl)c1	11.6%
O=C1NC2C=CC=CC2/C1=C1/SC(=S)N(C2CC(=O)N(c3ccc(Br)cc3)C2=O)C1=O (stereo not given)	58.9%
CNCc1cccc2c1OCCCCCC[C@@](C)(O)CC1(CC1)S(=O)(=O)c1ccc(cc1)-c1cnc(N)c(n1)C(=O)N2	-61.1% (active)
COc1cc2c(cc1OC)CN(CCCCOc1cc(O)c3c(=O)cc(-c4ccccc4)oc3c1)CC2	7.79% (active)
CCOc1ccccc1[C@H]1C(C(=O)c2ccc(Cl)cc2)C2(N[C@@H]1c1ccccc1)C(=O)Nc1ccc(Br)cc12 (stereo not given in full)	-18.4% (active)
CC(C)c1sc(NC(=O)c2cc(NC(=O)c3cc(NC(=O)c4nccn4C)cn3C)cn2C)nc1C(=O)NCCCN(C)C	47.1%
CC(=O)c1c2c(c3ccc4c5ccccc5ccc4n13)C(=O)c1ccccc1C2=O	94.2%
CCCCCCCCc1ccc(C(=O)Nc2cccc(O)c2)cc1	56.5%
FC(F)(F)c1cc2c(Cl)ncnc2n1CCN1CCOCC1	7.02% (active)
COc1c(B(O)O)cc(F)cc1-c1nc2c(F)cc3[nH]ncc3c2c2c1CCCC2	1.83% (active)
C#CCOc1ccc(/C=N/Nc2nc(-c3ccc(F)cc3)cs2)cc1OC	25.2%
CN(C)c1nc(NCCNS(=O)(=O)c2ccc(C(=O)/C=C/c3ccc(Cl)cc3)cc2)nc(Nc2ccc(F)cc2)n1	-42.7% (active)
